# Assay results published in PubChem BioAssay.
# Active and inactive are the calls of the source. Unless noted, the rule behind the calls is not given here.
# Key:
# [1] = compounds binding Alexa647 anti-His antibody – biochemical, small-molecule microarray, 635 nm fluorescence, artefact control for SMM control protein annotation, primary screen (AID 1128); details: higher = more signal;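 note: score merges feature fluorescence with signal-to-noise for each printed compound spot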
# [2] = tested on: Human papillomavirus type 1a E7 protein (residues 1-88); assay: HPV1a E7 small-molecule binders, primary screen, biochemical, small-molecule microarray, residues 1-88, 635 nm (AID 1129); details: small-molecule microarray binding, fluorescence 635 nm; higher = more signal
# [3] = target: Focal adhesion kinase 1 (Homo sapiens) (UniProt Q05397); assay: PTK2 protein binding on printed compound slides – biochemical, small-molecule microarray, 635/667 nm fluorescence, BSA, DTT, primary screen (AID 1130); details: 635 nm fluorescence, higher = more signal;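 note: composite of spot emission at 667 nm and signal to noise over triplicate slides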
# [4] = tested on: Fibrinogen (Alexa647-labelled); assay: Alexa647-fibrinogen binding to printed small molecules – biochemical, small-molecule microarray, 635/667 nm fluorescence, artefact control for SMM control-protein annotation, profiling panel (AID 1131); details: fibrinogen-A647 binding fluorescence, higher = more signal;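 note: z-score merges 667 nm fluorescence with per-spot signal-to-noise over triplicate slides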
# [5] = target: Follistatin (Homo sapiens) (UniProt P19883); assay: FST protein binding to printed compounds – biochemical, small-molecule microarray, 635/667 nm fluorescence, primary screen (AID 1132); details: 635 nm fluorescence, higher = more signal
# [6] = target: Fibroblast growth factor 2 (Homo sapiens) (UniProt P09038); assay: basic fibroblast growth factor binding to printed compounds – biochemical, small-molecule microarray, 635/667 nm fluorescence, primary screen (AID 1133); details: FGF2, fluorescence 635/667, higher = more signal
# [7] = JC-1 mitochondrial potential readout, lung cancer cells – cell-based, A549, JC-1 fluorescence, basal, 24 h, 100 nL, profiling panel (AID 1138); details: higher = more signal;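 note: A549 lung adenocarcinoma cells under basal conditions with no added stimulus; test concentration not given here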
# Lefty1 = Lefty1 protein binding to printed compounds – biochemical, small-molecule microarray, 635/667 nm fluorescence, primary screen (AID 1139); details: fluorescence 635/667, higher = more signal
# [8] = tested on: wheat germ agglutinin (Triticum aestivum), Alexa647-labelled; assay: Alexa647-WGA lectin binding to printed small molecules – biochemical, small-molecule microarray, 635/667 nm fluorescence, artefact control for SMM control-protein annotation, profiling panel (AID 1140); details: WGA-A647 binding, 635 nm fluorescence, higher = more signal;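 note: score merges 667 nm feature emission with signal to noise over triplicate slides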
# [9] = target: Luciferin 4-monooxygenase (Photinus pyralis) (UniProt P08659); assay: inhibition of purified Photinus pyralis luciferase – biochemical, luminescence, purified enzyme, 2006 set, primary screen (AID 1141); details: purified firefly luciferase, SteadyGlo luminescence, 30 min; higher = more signal, called active from +8 up or from −8 down;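 note: cell-free assay with purified firefly luciferase at 100 ng per well in PBS; test concentration not given here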
# [10] = tested on: Wnt5a (protein binding on small-molecule microarray); assay: small molecules binding Wnt5a protein – biophysical, small-molecule microarray, 635/667 nm fluorescence, primary screen (AID 1142); details: 635 nm fluorescence, higher = more signal;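 note: fluorescence read at 667 nm with signal to noise per printed feature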
# [11] = ATP-based viability of Huh7 replicon cells – cell-based, CellTiter-Glo luminescence, basal, 48 h, cytotoxicity control for HCV replication inhibitor project, primary screen (AID 1143); details: higher = more signal, called active from +8 up or from −8 down;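 note: Huh7 hepatoma cells carrying a hepatitis C replication reporter with no stimulus; test concentration not given here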
# [12] = Pseudomonas biofilm growth suppression – PAO1 strain, BacTiter-Glo luminescence, LB-PBS, primary screen (AID 1144); details: P. aeruginosa PAO1 biofilm, 12 h, higher = more signal
# [13] = basal CRE-LacZ reporter activity in PC12 – cell-based, unstimulated, primary screen (AID 1145); details: no forskolin, luminescence, 4.5 h, higher = more signal, called active from +8 up or from −8 down
# [14] = forskolin-driven CRE-LacZ activity in PC12 – cell-based, CRE-LacZ reporter, forskolin-stimulated, primary screen (AID 1146); details: luminescence, 4.5 h, higher = more signal, called active from +8 up or from −8 down;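 note: PC12 cells with 6xCRE LacZ reporter stimulated by forskolin 10 µM; beta-galactosidase reporter signal reflecting CREB driven transcription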
# [15] = target: Streptavidin (Streptomyces avidinii) (UniProt P22629); assay: compounds binding control protein streptavidin – biophysical, small-molecule microarray, 635/667 nm fluorescence, artefact control for SMM compound annotation, primary screen (AID 1147); details: higher = more signal;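 note: signal reflects streptavidin binding to arrayed compounds as a control protein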
# [16] = probe aInhba binding on compound microarray – biochemical, small-molecule microarray, 635/667 nm fluorescence, primary screen (AID 1148); details: higher = more signal;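 note: score merges 667nm spot fluorescence with signal-to-noise for antibody binding to printed compounds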
# Torsin-1A (Homo sapiens) [17] = target: Torsin-1A (Homo sapiens) (UniProt O14656); assay: TOR1A wild-type binding on microarray – cell lysate, small-molecule microarray, lysate, 635/667 nm, primary screen (AID 1149); details: COS7 hTOR1A-WT lysate, 635 nm fluorescence, higher = more signal
# Torsin-1A (Homo sapiens) [18] = target: Torsin-1A (Homo sapiens) (UniProt O14656); assay: torsin A mutant lysate binding on microarrays – cell lysate, small-molecule microarray, COS7 lysate, 635/667 nm fluorescence, primary screen (AID 1150); details: COS7 hTOR1A mutant lysate, 635 nm fluorescence, higher = more signal;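 note: score pools 667 nm emission and signal to noise measuring lysate protein binding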
# [19] = tested on: Sonic hedgehog protein (Shh); assay: Sonic hedgehog microarray binding compounds – biochemical, small-molecule microarray, 635/667 nm fluorescence, primary screen (AID 1151); details: 635 nm fluorescence, higher = more signal;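 note: Shh protein binding to compounds spotted on small-molecule microarray slides; score combines spot fluorescence intensity with signal-to-noise across triplicate slides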
# Chain of Follistatin (Homo sapiens) (P19883 whole entry, looked up): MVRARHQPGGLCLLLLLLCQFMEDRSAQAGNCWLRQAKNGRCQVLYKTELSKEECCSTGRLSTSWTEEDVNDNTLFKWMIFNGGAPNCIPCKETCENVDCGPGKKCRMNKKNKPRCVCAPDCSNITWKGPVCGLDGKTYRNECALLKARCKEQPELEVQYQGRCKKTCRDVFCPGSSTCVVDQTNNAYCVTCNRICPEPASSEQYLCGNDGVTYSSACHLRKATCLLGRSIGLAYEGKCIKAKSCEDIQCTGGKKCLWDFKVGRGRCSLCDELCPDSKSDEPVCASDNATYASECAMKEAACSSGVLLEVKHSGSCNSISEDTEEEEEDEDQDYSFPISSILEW
# Chain of Focal adhesion kinase 1 (Homo sapiens) (Q05397 whole entry, looked up): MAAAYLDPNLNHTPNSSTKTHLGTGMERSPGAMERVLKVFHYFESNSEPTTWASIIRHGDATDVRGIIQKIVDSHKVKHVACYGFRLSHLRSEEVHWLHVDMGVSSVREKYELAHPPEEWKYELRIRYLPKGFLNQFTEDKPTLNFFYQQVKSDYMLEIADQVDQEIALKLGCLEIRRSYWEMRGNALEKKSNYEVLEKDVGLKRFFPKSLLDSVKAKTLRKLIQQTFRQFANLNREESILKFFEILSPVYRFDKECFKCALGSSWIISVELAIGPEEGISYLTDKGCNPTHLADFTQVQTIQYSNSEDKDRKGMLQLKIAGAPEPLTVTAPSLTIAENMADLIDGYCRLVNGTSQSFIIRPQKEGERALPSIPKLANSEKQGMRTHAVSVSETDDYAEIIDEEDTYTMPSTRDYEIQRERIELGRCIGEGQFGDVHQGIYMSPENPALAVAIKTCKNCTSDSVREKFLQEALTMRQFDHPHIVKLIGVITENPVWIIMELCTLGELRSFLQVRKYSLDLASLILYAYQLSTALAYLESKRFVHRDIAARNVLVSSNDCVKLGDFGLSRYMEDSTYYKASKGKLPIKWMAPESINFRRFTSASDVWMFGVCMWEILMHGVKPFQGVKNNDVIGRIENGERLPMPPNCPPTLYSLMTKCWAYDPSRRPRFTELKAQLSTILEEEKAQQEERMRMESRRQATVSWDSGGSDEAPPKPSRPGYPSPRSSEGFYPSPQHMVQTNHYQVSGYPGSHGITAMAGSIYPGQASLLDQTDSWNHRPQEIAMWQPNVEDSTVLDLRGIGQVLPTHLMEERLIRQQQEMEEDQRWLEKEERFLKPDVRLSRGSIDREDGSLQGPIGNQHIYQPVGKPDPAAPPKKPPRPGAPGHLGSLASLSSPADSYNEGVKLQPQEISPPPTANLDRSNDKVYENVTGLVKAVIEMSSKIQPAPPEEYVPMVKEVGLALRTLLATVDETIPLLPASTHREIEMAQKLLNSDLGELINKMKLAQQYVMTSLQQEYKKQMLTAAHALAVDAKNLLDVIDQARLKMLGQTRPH
# Chain of Torsin-1A (Homo sapiens) (O14656 whole entry, looked up): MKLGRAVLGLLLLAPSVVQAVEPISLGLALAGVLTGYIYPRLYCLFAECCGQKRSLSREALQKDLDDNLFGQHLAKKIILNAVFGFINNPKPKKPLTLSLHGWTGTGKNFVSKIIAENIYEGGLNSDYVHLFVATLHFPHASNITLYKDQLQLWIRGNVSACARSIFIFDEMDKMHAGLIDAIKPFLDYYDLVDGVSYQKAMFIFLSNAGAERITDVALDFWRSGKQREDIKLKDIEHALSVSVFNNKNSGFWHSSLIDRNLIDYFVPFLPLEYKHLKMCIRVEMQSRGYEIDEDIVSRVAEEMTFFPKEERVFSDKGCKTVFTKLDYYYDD
# Chain of Luciferin 4-monooxygenase (Photinus pyralis) (P08659 whole entry, looked up): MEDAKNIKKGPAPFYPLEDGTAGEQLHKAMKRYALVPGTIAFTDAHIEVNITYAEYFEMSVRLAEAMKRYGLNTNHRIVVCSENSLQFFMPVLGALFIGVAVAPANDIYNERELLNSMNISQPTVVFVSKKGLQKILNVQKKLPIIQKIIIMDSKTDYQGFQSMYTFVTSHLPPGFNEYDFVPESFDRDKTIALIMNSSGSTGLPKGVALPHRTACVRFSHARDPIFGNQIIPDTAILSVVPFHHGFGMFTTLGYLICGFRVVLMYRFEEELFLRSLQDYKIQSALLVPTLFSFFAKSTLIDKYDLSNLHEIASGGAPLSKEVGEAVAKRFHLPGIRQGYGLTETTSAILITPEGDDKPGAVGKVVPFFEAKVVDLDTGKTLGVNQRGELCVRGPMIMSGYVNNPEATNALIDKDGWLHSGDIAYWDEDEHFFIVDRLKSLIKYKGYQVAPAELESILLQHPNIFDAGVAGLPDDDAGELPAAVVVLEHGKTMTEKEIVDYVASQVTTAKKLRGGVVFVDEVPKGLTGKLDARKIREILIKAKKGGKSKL
# Chain of Streptavidin (Streptomyces avidinii) (P22629 whole entry, looked up): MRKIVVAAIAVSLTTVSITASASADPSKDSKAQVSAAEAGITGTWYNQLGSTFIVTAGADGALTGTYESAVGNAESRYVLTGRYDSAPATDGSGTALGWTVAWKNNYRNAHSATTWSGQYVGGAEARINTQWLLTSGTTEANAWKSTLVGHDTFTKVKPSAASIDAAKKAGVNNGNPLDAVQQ
# Chain of Fibroblast growth factor 2 (Homo sapiens) (P09038 whole entry, looked up): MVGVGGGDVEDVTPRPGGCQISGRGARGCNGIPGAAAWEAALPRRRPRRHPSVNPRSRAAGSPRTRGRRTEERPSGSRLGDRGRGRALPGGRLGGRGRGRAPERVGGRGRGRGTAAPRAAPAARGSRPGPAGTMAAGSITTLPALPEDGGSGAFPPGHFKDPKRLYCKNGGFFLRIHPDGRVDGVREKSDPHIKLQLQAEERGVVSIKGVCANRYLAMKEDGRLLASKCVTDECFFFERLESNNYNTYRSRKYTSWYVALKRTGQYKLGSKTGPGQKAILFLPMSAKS
SMILES,composite z-score [1],composite z-score [2],composite z-score [3],composite z-score [4],composite z-score [5],composite z-score [6],z-score [7],composite z-score (Lefty1),composite z-score [8],z-score [9],composite z-score [10],z-score [11],z-score [12],z-score [13],z-score [14],composite z-score [15],composite z-score [16],composite z-score (Torsin-1A (Homo sapiens) [17]),composite z-score (Torsin-1A (Homo sapiens) [18]),composite z-score [19]
C=CC[C@]1(C(=O)NCc2ccccc2)N=C(c2ccc(OCCCO)cc2)O[C@H]1c1ccccc1N=[N+]=[N-],2.39,1.22,0.618,0.971,1.23,-0.26,0.34,0.194,1.23,-8.88 (active),0.713,-3.2 (inactive),-0.00841 (inactive),1.49 (inactive),-0.967 (inactive),2.21,-0.0468,0.818,0.787,-0.231
CN1C(=O)C2C=CC(C(O)C3CC=CCC3)N(N(c3ccccc3)c3ccccc3)C2C1=O (stereo not given),0.118,-1.42,0.102,0.0963,0.988,-0.179,0.43,0.449,0.259,0.529 (inactive),0.155,0.909 (inactive),0.472 (inactive),0.629 (inactive),0.47 (inactive),0.184,0.027,0.36,-0.368,0.0122
N#Cc1ccc(NN2C(C(O)C(c3ccccc3)c3ccccc3)C=CC3C(=O)N(c4ccccc4)C(=O)C32)cc1 (stereo not given),0.238,1.26,0.545,1.01,0.337,-0.469,1.49,-0.0452,1.4,0.523 (inactive),0.382,-0.919 (inactive),-0.731 (inactive),0.243 (inactive),-0.69 (inactive),1.21,0.204,0.604,0.274,-0.634
COC(=O)[C@@]1(Cc2ccc(F)cc2)[C@H]2c3cc(C(=O)N(C)C)n(Cc4cc(F)c(F)c(F)c4)c3C[C@H]2CN1C(=O)c1ccccc1,1.13,1.21,0.538,0.711,1.02,-0.0402,0.918,-0.788,0.704,2.37 (inactive),0.283,-3 (inactive),0.459 (inactive),1.53 (inactive),0.578 (inactive),1.25,1.08,-0.272,0.193,-0.176
CC(C)N1C(=O)c2ccccc2[C@](C)(C(=O)NCCN2CCOCC2)[C@@H]1c1ccc(CO)cc1,-0.293,-0.0941,0.356,-0.726,0.897,-0.574,-0.662,-0.117,-0.489,-0.265 (inactive),-0.568,0.0068 (inactive),0.358 (inactive),0.585 (inactive),-0.875 (inactive),-0.854,-0.0719,0.0436,0.212,-0.776
NCCCCCNC(=O)[C@@H]1C[C@@H]2C(=O)N[C@@H](Cc3ccccc3)C(=O)N2[C@@H]1c1ccc(O)cc1,1.85,0.958,0.255,0.89,1.28,0.871,0.972,0.865,0.86,-0.365 (inactive),0.0588,0.0478 (inactive),-0.35 (inactive),0.281 (inactive),-0.629 (inactive),1.38,0.174,0.202,0.394,1.2
CN(C)C(=O)[C@]1(Cc2ccccc2N=[N+]=[N-])N=C(c2ccc(OCCCO)cc2)O[C@@H]1c1ccccc1N=[N+]=[N-],2.42,1.18,0.646,1.01,1.27,1.26,1.1,0.513,1.21,-3.94 (inactive),0.46,-4.48 (inactive),-0.938 (inactive),0.0686 (inactive),-1 (inactive),1.41,-0.0162,1.49,0.799,0.428
[N-]=[N+]=Nc1ccccc1[C@H]1OC(c2ccc(OCCCO)cc2)=N[C@@]1(CCS(=O)(=O)c1ccccc1)C(=O)NCC(O)CO (stereo not given in full),1.52,0.94,0.605,1.07,1.27,0.057,0.233,-0.0179,0.914,-9.88 (active),0.751,-1.46 (inactive),0.732 (inactive),0.848 (inactive),-0.249 (inactive),1.29,0.15,1.26,0.774,-1.02
CC(C)=CCN[C@H](CO)c1ccccc1,-0.23,-0.341,-0.0383,0.118,0.546,0.314,-0.989,0.564,-0.246,0.765 (inactive),-0.249,-3.85 (inactive),-0.0678 (inactive),-1.05 (inactive),0.0877 (inactive),0.0079,0.102,-0.801,0.324,0.627
C=C[C@H](C)[C@@H](OC(=O)Nc1ccc(OC)cc1)c1ccc(O)c2ccccc12,0.965,0.0812,-0.603,-0.95,0.999,0.0495,-1.64,1.04,-0.235,-5.17 (inactive),0.198,-6 (inactive),-0.899 (inactive),0.804 (inactive),0.819 (inactive),-0.387,-0.206,0.308,0.422,1.36
CC(C)C(CO)N1C(=O)[C@@H]2C3C(=O)OCCC/C=C\[C@H]3OC23C=CCN(CCN2CCOCC2)C(=O)[C@@H]13 (stereo not given in full),-0.92,-1.54,-0.0582,-0.0904,0.113,0.164,-0.835,0.579,-1.24,-0.519 (inactive),0.0992,0.39 (inactive),0.723 (inactive),-0.212 (inactive),-0.0271 (inactive),-0.578,-0.251,-0.111,-0.184,0.856
C[N+](C)(C)CCCCCCNC(=O)[C@@H]1C[C@@H]2C(=O)N[C@@H](Cc3ccccc3)C(=O)N2[C@@H]1c1cccc(OCCO)c1,2.18,0.432,0.214,0.608,1.34,1.45,0.435,1,0.659,-0.205 (inactive),0.122,-0.428 (inactive),-0.573 (inactive),-1.22 (inactive),-1.04 (inactive),0.0123,-0.0918,0.787,1.51,1.92
